Inconclusive results are not listed. Activity calls are given as the source filed them. Unless noted, calls follow the shape of the dose curve; as a rule, active = well fitted curve in the direction sought with a large enough effect; inconclusive = small, poorly fitted or top-dose-only effect, or another doubt; inactive = no such curve, though single readings can be large; an effect the other way counts as inactive or inconclusive.

We go through 36 compounds from PubChem BioAssay (NCATS).

Assay [1] is described as follows: qHTS of Nrf2 Activators: LOPAC Validation (AID 624149). Also: 0% is about no effect. The procedure, abridged:
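AREc32_Fluc cells, 1000/well in OPTI-MEM with 5% FBS, grown overnight, then exposed to compounds for 24 hr at 37 deg C, 5% CO2. ARE-driven firefly luciferase read by Steady-Glo luminescence after 30 min at RT.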
On the technique in general: In qHTS, concentration-response curves come from the screen itself.

Assay [2] is described as follows: HTS Assay for Allosteric Antagonists of the Human D2 Dopamine Receptor: Hit Validation in HTRF (AID 624455).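 Also: stable D1 dopamine receptor cell line scored for blocking the D1 response; % is scaled to controls: 0 for no effect and ±100 for the full control effect.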 The essentials: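 Hit validation in cells stably expressing the D1 dopamine receptor, run in HTRF format. Compounds were tested for their ability to inhibit the D1-mediated response.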
A short description of assay [3]: Cytotoxicity counterscreen for NFkB agonists and antagonists (AID 624476).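 Also: cells exposed to compound for 48 hours.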 Also: potency is read from the fitted curve at half-maximal effect.
A short description of assay [4]: qHTS Assay for Identification of Small Molecule Agonists for NFkB Signaling Pathway. (AID 624478). Also: 0% is about no effect. The essentials: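 NFkB-bla ME-180 cells carry a beta-lactamase reporter. They received compound plus TNF alpha at 10 pM final (its EC50) for 5 h at 37 C. Reporter activity was read as 460/530 nm emission ratio after 2 h LiveBLAzer substrate loading.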
Assay [5] can be described thus: qHTS Assay for Identification of Small Molecule Antagonists for NFkB Signaling Pathway. (AID 624479; calls by dose curve;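 also: pathway stimulated with TNF alpha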; also: potency is read from the fitted curve at half-maximal effect).
Assay [6] can be described thus: Cell Proliferation Assay against the TMD8 Cell Line (AID 651645).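 Also: cells exposed to compound for 48 h before reading.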 The note with it: TMD8 DLBCL cell line proliferation/viability; at 46.1 µM (top of the series) unless noted. The procedure, abridged:
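500 TMD8 cells/well, RPMI + Glutamax, no phenol red, 5% FBS; cpd added immediately; 48 h, 37C, 5% CO2; CellTiter-Glo, luminescence. Controls: DMSO = 100%, bortezomib 9.2 uM final = 0%.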

Assay [7] can be described thus: Cell Proliferation Assay against the HBL1 Cell Line (AID 651646).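 Also: cells exposed to compound for 48 h before reading.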 The note with it: HBL1 DLBCL cells; at 46.1 µM (top of the series) unless noted. The essentials: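 HBL1 ABC DLBCL cells, 500/well in RPMI with 5% FBS, treated for 48 h at 37C. Viability read by CellTiter-Glo luminescence, normalized to DMSO as 100% and 9.2 uM bortezomib as 0%.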
Assay [8] is described as follows: Cell Proliferation Assay against the TMD8 Cell Line (Caspase readout at 16 hrs) (AID 651712). The essentials: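 TMD8 cells in RPMI with 5% FBS were treated with compound for 16 h at 37 C, then caspase 3/7 activation was read by Caspase-Glo luminescence. Percent activity was scaled to DMSO (0%) and 9.2 uM bortezomib final (100%).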
Assay [9] is described as follows: Cell Proliferation Assay against the TMD8 Cell Line (Caspase readout at 8 hrs) (AID 651713).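 Also: 0% = DMSO and 100% = 9.2 µM bortezomib caspase signal.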 The essentials: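 TMD8 cells in RPMI plus 5% FBS were treated with compound for 8 h at 37C. Caspase 3/7 activation was read by Caspase-Glo luminescence. Percent activity was scaled from DMSO (0%) to 9.2 uM bortezomib final (100%).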
In assay [10] the target is Tyrosine-protein kinase Yes (Homo sapiens) (UniProt P07947). Put plainly: qHTS for small molecule inhibitors of Yes1 kinase: Primary Screen (AID 686947). Also: nearly all actives have a fitted effect of over 60% in size. Also: potency is read from the fitted curve at half-maximal effect. The procedure, abridged: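 Yes1 (4 nM) preincubated 20 min with compound, then 60 min room-temperature reaction with 0.1 mM ATP and 0.3 mg/mL poly(E4Y) in pH 7.5 Tris, 10 mM MgCl2. ADP measured by ADP-Glo luminescence, normalised to enzyme/no-enzyme controls.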

Assay [11] in a line: qHTS for small molecule inhibitors of Yes1 kinase: Counter Assay (AID 686950).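 Also: no kinase present so only ADP-Glo detection of a fixed ADP amount is tested; luminescence from ADP-Glo reporting ADP in a fixed ATP and ADP mixture; 0% = DMSO wells with ATP plus ADP and -100% = ATP-only wells without ADP.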 The essentials: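 Enzyme-free detection counter-screen: compounds preincubated 20 min in buffer, then 0.08 mM ATP plus 0.02 mM ADP added for 60 min at room temperature; ADP-Glo luminescence. Buffer 50 mM Tris pH 7.5, 10 mM MgCl2, 150 mM NaCl; normalized to ATP+ADP and ATP-only controls.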
Assay [12] is described as follows: qHTS assay for small molecule activators of the nuclear factor-kappa B (NF-kB) signaling pathway (AID 651749; active = well fitted activation curve with a large enough effect in the signal ratio; the % refers to the signal ratio; also: % of control where 0% means no effect). The conditions noted are these: NF-kB-bla ME-180 cells, beta-lactamase FRET ratio, 16 h; stronger effect = higher value. The essentials: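 NF-kB-bla ME-180 cells carrying a beta-lactamase reporter under an NF-kB response element, 2,000 cells/well, exposed to compound for 16 hr at 37C; FRET-based beta-lactamase fluorescence read-out of pathway activation.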

Assay [13] can be described thus: qHTS assay for environmental chemicals that activate the Aryl hydrocarbon Receptor (AhR) signaling pathway (AID 651777). Also: % of control where 0% means no effect; nearly all actives have a fitted effect of over 15% in size. The conditions noted are these: 1A2-DRE human hepatoma cells, luciferase, 24 h; stronger effect = higher value. The procedure, abridged:
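Following a 24 hr incubation with test chemicals at 37 C and 5% CO2, 1A2-DRE human hepatoma cells received One-Glo reagent; after 30 min at room temperature, luciferase output reflected CYP1A2 induction via AhR.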

Sequence of Tyrosine-protein kinase Yes (Homo sapiens) (P07947 whole entry, looked up): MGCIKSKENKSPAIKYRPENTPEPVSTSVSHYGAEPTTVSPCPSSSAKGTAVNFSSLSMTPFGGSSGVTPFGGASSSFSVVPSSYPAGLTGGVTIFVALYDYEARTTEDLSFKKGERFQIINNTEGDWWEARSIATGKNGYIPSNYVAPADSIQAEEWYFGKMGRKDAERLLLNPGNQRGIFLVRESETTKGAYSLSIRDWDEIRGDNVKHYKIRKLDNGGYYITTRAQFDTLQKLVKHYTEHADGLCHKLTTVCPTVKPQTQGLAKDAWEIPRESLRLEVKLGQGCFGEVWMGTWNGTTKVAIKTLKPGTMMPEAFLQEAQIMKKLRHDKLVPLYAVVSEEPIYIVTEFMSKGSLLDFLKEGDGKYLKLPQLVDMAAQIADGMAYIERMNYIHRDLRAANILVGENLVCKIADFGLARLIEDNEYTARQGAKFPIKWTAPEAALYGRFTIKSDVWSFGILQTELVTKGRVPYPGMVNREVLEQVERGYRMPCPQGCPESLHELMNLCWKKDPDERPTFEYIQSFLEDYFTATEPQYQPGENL

For the compound `Cc1cnc(NC(=O)C2=C(O)c3ccccc3S(=O)(=O)N2C)s1`, the outcome in assay [1] was inactive. Moreover, the Potency entry in assay [2] is “inactive”.
As to `NNCCc1ccccc1`, the call in [1] was inactive. Further, the Potency entry in [2] is “inactive”.
`O=c1n(CCCN2CCN(c3cccc(Cl)c3)CC2)nc2ccccn12`: the call in assay [1] was inactive. The Potency entry in assay [2] was “inactive”.
For the compound `CCOC(=O)C1=C[C@]2(CC)CCCN3CCc4c(n1c1ccccc41)[C@@H]32`, the compound was called inactive in [1]. Moreover, the Potency result in [2] is “inactive”.
As for `Cc1oncc1C(=O)Nc1ccc(C(F)(F)F)cc1`, the call in assay [1], in assay [4] and in assay [11] was inactive. Moreover, the Potency result in [2], in [3], in assay [5], in assay [8], in assay [9] and in assay [10] was “inactive” throughout. The viability (% of control) in [6] came out at 54%. The viability, percent of control in assay [7] came out at 84%.
As to `CN1CCN(CCCN2c3ccccc3Sc3ccc(C(F)(F)F)cc32)CC1`, in assay [1], the result was inactive. Moreover, the Potency result in [2] is “inactive”.
`Clc1cccc(Cl)c1NC1=NCCN1`: the compound was classed as inactive in assay [1]. The Potency result in assay [2] is “inactive”.
As for `CCOC(=O)N1CCC(=C2c3ccc(Cl)cc3CCc3cccnc32)CC1`, the compound was classed as inactive in [1]. For the same compound, the Potency entry in [2] is “inactive”.
For `C[C@]12CCC(=O)C=C1CC[C@@H]1[C@@H]2[C@@H](O)C[C@@]2(C)[C@H]1CC[C@]2(O)C(=O)CO`, the compound was called inactive in [1], in assay [4] and in assay [11]. Moreover, the Potency entry in assay [2], in [3], in assay [5], in assay [8], in [9] and in [10] was “inactive” in each case. In addition, in assay [6], the viability (% of control) came to 65.6%. In addition, the viability, percent of control in assay [7] worked out at 39.1%. Also, the activation in assay [12] is -2.01% (inactive); in [13] it was -1.47% (inactive).
As for `c1ccc([C@H]2CN3CCSC3=N2)cc1`, the call in [1] was inactive.
`Nc1ccc(S(=O)(=O)Nc2ccnn2-c2ccccc2)cc1`: the outcome in assay [1] was inactive. The Potency entry in assay [2] is “inactive”.
Regarding `NCCCC(N)(C(=O)O)C(F)F` (centres undefined), the call in [1] was inactive. For the same compound, the Potency result in assay [2] was “inactive”.
As for `CC(C)NCC(O)COc1ccc(COCCOC(C)C)cc1` (centres undefined), in assay [1], the call was inactive. For the same compound, in assay [2], the Potency entry is “inactive”.
In the case of `CC(C[N+](C)(C)C)OC(N)=O` (centres undefined), the result in assay [1] was inactive. Further, in assay [2], the Potency entry was “inactive”.
Regarding `Cc1cn[nH]c1`, the result in assay [1] was inactive. Further, in assay [2], the Potency entry is “inactive”.
For `CCCCNc1cc(C(=O)O)cc(S(N)(=O)=O)c1Oc1ccccc1`, in [1], the compound was called inactive. Moreover, the Potency result in [2] was “inactive”.
`NCCc1ccc(O)c(O)c1`: the compound was called inactive in assay [1].
Take `O=C(Nc1nc2ccccc2n1CCN1CCOCC1)c1cccc([N+](=O)[O-])c1`: the call in [1], in [4] and in assay [11] was inactive. Further, the Potency result in [2], in assay [3], in assay [8] and in [10] was “inactive” throughout. In addition, in assay [5], the Potency is 2.66 µM (active). Besides, the viability (% of control) in assay [6] is 77.2%. Moreover, the viability, percent of control in [7] worked out at 89.4%.
In the case of `CCn1cc(C(=O)O)c(=O)c2cc(F)c(N3CCNC(C)C3)c(F)c21` (centres undefined), in assay [1], the outcome was inactive. Further, in [2], the Potency result was “inactive”.
With `CC(C)C[C@H](NC(=O)[C@@H](O)[C@H](N)Cc1ccccc1)C(=O)O`, the compound was classed as inactive in assay [1], in assay [4] and in [11]. Also, the Potency result in [2], in assay [3], in assay [5], in assay [8] and in assay [9] was “inactive” each time. For the same compound, the viability (% of control) in assay [6] turned out to be 89.3%. Also, the viability, percent of control in assay [7] came out at 106%.
`Nc1nc2c(ncn2COCCO)c(=O)[nH]1`: in assay [1], the outcome was inactive. Moreover, the Potency entry in assay [2] was “inactive”.
Turning to `CCN(CC)CCCC(C)Nc1ccnc2cc(Cl)ccc12` (centres undefined), the compound was classed as inactive in assay [1]. For the same compound, the Potency entry in [2] is “inactive”.
Regarding `Oc1ccc(C2CNCCc3c2cc(O)c(O)c3Cl)cc1` (centres undefined), the outcome in [1] was inactive.
On to `N=c1nc(N2CCCCC2)cc(N)n1O`, for which the compound was called inactive in [1]. Moreover, the Potency result in assay [2] was “inactive”.
Regarding `CCC(C)N(C)C(=O)c1cc2ccccc2c(-c2ccccc2Cl)n1` (centres undefined), the compound was called inactive in [1] and in [11]. Moreover, the Potency result in [2], in assay [3], in [5], in assay [9] and in assay [10] was “inactive” in each case. Also, in assay [6], the viability (% of control) worked out at 65.6%. For the same compound, in assay [7], the viability, percent of control amounted to 90%.
Take `Nc1nc2ccc(OC(F)(F)F)cc2s1`: the result in assay [1] and in assay [11] was inactive. Also, the Potency entry in assay [2], in assay [3], in [5], in assay [8], in [9] and in assay [10] was “inactive” in each case. Moreover, the viability, percent of control in [7] is 50.6%.
Regarding `CC(C)(Sc1ccc(CCN(CCCCC2CCCCC2)C(=O)NC2CCCCC2)cc1)C(=O)O`, the compound was classed as inactive in assay [1], in assay [4] and in [11]. Also, the Potency result in [2], in assay [8] and in [9] was “inactive” in each case. Also, the Potency was 23.5 µM (active) in assay [3] and 21.1 µM (active) in assay [5]. For the same compound, the viability (% of control) in assay [6] worked out at 92.1%. Also, in [7], the viability, percent of control turned out to be 13.8%. Further, the activation in [12] was 7.6% (inactive); in assay [13] it was 0.388% (inactive).
`C1COC(NC(C2CC2)C2CC2)=N1`: the compound was classed as inactive in [1]. In [2], the Potency result is “inactive”.
`OC(CCN1CCCCC1)(c1ccccc1)C1CC2C=CC1C2` (centres undefined): the call in assay [1] was inactive. Also, the Potency result in [2] was “inactive”.
As to `Cc1cccc(-c2[nH]c(C(C)(C)C)nc2-c2ccc3nccnc3c2)n1`, the call in assay [1], in assay [4] and in assay [11] was inactive. Also, the Potency entry in [2], in assay [3], in [5], in assay [8] and in assay [9] was “inactive” each time. Moreover, the viability (% of control) in [6] was 34%. For the same compound, the viability, percent of control in assay [7] turned out to be 100%. In assay [10], the Potency was 0.688 µM (active).
In the case of `OC(CN1CCC(Cc2ccc(F)cc2)CC1)c1ccc(Cl)cc1` (centres undefined), the compound was called inactive in assay [1], in assay [4] and in assay [11]. In addition, the Potency entry in assay [2], in [3], in assay [5], in assay [8], in assay [9] and in assay [10] was “inactive” in each case. In assay [6], the viability (% of control) was 74%. In addition, the viability, percent of control in [7] stood at 66.4%.
On to `O=C(O)COCCN1CCN(C(c2ccccc2)c2ccc(Cl)cc2)CC1` (centres undefined), for which the compound was called inactive in [1].
Take `N[C@@H]1CONC1=O`: in [1], the call was inactive. In addition, in [2], the Potency entry is “inactive”.
For the compound `Cc1[nH]c(=O)c(C#N)cc1-c1ccc2nccn2c1`, the outcome in assay [1] and in assay [11] was inactive. Moreover, the Potency result in assay [2], in [3], in [5], in [8], in assay [9] and in assay [10] was “inactive” in each case. Moreover, in [6], the viability (% of control) came out at 104%. Moreover, the viability, percent of control in [7] worked out at 78.9%.
For the compound `Cc1ccc(N(CC2=NCCN2)c2cccc(O)c2)cc1`, in assay [1], the compound was classed as inactive. Besides, the Potency entry in assay [2] is “inactive”.
Regarding `O=C1CCc2cc(OCCCCc3nnnn3C3CCCCC3)ccc2N1`, the compound was called inactive in [1]. Besides, the Potency result in assay [2] is “inactive”.
